Bioassay records (PubChem BioAssay)
JMJD2A Tudor inh: blocks the human JMJD2A Tudor domain; Potency, µM (series often up to 114 µM), usual class: inhibitors; AlphaScreen JMJD2A-Tudor / H3K4me3 peptide binding; 390,000 tested, 4.4% active; also: nearly all actives have a fitted effect of over 50% in size
JMJD2E inh: inhibitors of human JMJD2E histone demethylase. 230,000 tested, 1.6% active. B2RXH2. Potency, µM (series often up to 57.1 µM), most hits filed as inhibitors. AID 2147. JMJD2E catalytic domain, FDH-coupled NADH fluorescence (FDH is formaldehyde dehydrogenase); active = well fitted inhibition curve with a large enough effect, not every such curve was filed as active; inconclusive = small, poorly fitted or top-dose-only effect, or another doubt; inactive = no such curve, though single readings can be large or run the other way; also: nearly all actives have a fitted effect of over 50% in size
Target sequence (B2RXH2 1-337 limits assumed): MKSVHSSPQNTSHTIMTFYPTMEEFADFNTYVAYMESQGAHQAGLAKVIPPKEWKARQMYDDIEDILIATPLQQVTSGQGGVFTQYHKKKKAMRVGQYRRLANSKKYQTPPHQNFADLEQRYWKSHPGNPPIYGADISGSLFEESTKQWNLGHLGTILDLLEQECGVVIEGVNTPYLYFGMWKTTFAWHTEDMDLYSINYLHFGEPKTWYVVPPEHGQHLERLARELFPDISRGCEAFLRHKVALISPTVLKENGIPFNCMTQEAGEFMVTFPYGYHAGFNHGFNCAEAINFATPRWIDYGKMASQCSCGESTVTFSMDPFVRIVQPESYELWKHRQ
HP1b chromo inh: HP1-beta chromodomain-methylated histone interaction inhibition. P83916. AlphaScreen HP1-beta / biotin-H3K9me3 peptide binding. Potency, µM (doses to about 114 µM), hits mostly inhibitors. 390,000 tested, 0.56% active. AID 540317; also: nearly all actives have a fitted effect of over 70% in size
Target sequence (P83916 whole entry, looked up): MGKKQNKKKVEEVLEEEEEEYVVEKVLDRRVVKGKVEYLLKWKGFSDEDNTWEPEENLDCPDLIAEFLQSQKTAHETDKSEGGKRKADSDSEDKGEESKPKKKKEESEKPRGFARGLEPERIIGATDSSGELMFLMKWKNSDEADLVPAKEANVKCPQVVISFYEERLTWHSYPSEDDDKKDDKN
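Compound inhibition of the preformed complex between 50 nM HP1-beta and 50 nM biotinylated H3K9me3 peptide was read by AlphaScreen. Buffer was PBS pH 7.4 with 0.01% Tween-20. Incubations ran 30 min at room temperature, with 10 ug/mL donor/acceptor beads.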
PI5P4Ka inh: PI5P4K alpha (human) kinase inhibition; PI5P4Kalpha enzyme, ADP-Glo luminescence, 60 min; active compounds read low; 330,000 tested, 1.2% active; max response, %; AID 652105; active = max response of -50% or lower; inconclusive = between -30% and -50%; inactive = -30% or higher; also: value at the top dose of about 77 µM
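PI5P4Kalpha ADP-Glo assay; 5 microM ATP final; 60 min RT reaction; HEPES pH 7.4/EGTA/CHAPS, 5% DMSO; controls lacking substrate or enzyme; luminescent end-point.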
L3MBTL1 block: L3MBTL1 (human) inhibition; Q9Y468; AlphaScreen L3MBTL1–H3K9me1 peptide binding; Potency, µM (series often up to 57.1 µM), actives largely listed as inhibitors; 230,000 tested, 0.66% active; AID 485360; also: nearly all actives have a fitted effect of over 60% in size
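Read-out is AlphaScreen signal from streptavidin donor and nickel chelate acceptor beads (10 ug/mL final each) bridging L3MBTL1 (50 nM) and biotinylated K9-monomethylated H3(1-15) peptide (75 nM), after 30 min compound exposure at room temperature.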
BAZ2B block: blocks human BAZ2B; Potency, µM (titrated, usually from 114 µM), usual class: inhibitors; AID 504333; Q9UIF8; AlphaScreen BAZ2B-H3K14Ac peptide displacement; 360,000 tested, 4.4% active; also: nearly all actives have a fitted effect of over 60% in size
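Inhibition is scored as reduced AlphaScreen emission. The BAZ2B/b-H3(5-23)K14Ac complex (50 nM each) in PBS pH 7.4, 0.01% Tween-20 meets compound (up to 110 uM) for 30 min at RT before bead addition.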
Numbers stand for hits; [ ] = dose if it differs, or a comment. Compounds with a hit are over-represented: about 5.7% of the library has one in this group of screens. Unless noted, calls follow the shape of the dose curve; as a rule, active = well fitted inhibition curve with a large enough effect; inconclusive = small, poorly fitted or top-dose-only effect; inactive = no such curve, though single readings can be large or run the other way.

Results for O=C(NCC1CCCO1)C(c1cccs1)N(Cc1cccs1)C(=O)c1ccc(-c2ccccc2)[nH]1 (stereo unspecified) ?
JMJD2A Tudor inh: inconclusive; JMJD2E inh: inconclusive; HP1b chromo inh: inconclusive; PI5P4Ka inh: inactive; L3MBTL1 block: inactive; BAZ2B block: inconclusive

What do the screens show for `Cc1ccc(/C=C/C(=O)OCn2nnc3ccccc3c2=O)o1`?
JMJD2A Tudor inh: inactive; JMJD2E inh: inactive; HP1b chromo inh: inactive; PI5P4Ka inh: inactive; BAZ2B block: inactive

What do the screens show for `COc1ccc(-c2cc(=O)oc3cc(OC(C)C(=O)NC4CC4)ccc23)cc1` (stereo unspecified)?
JMJD2A Tudor inh: inactive; HP1b chromo inh: inactive; PI5P4Ka inh: inactive; L3MBTL1 block: inactive; BAZ2B block: inactive

How did O=C(Nc1ccc2c(c1)OCO2)c1ccc(N2CCCC2)c([N+](=O)[O-])c1 do in these assays?
JMJD2A Tudor inh: inconclusive; JMJD2E inh: inactive; HP1b chromo inh: inconclusive; PI5P4Ka inh: inactive; L3MBTL1 block: inactive; BAZ2B block: 35.5µM

Results for COc1ccc(N2CCN(Cc3cc4c(cc3O)CCC4)CC2)cc1 ?
JMJD2A Tudor inh: 16µM; JMJD2E inh: inactive; HP1b chromo inh: inactive; BAZ2B block: 32µM

Results for Cn1ncc2c(Nc3cccc(C#N)c3)ncnc21 ?
JMJD2A Tudor inh: inconclusive; HP1b chromo inh: inactive; BAZ2B block: inactive

How did COC(=O)c1ccc(NC(=O)C2C3C=CC(C3)C2C(=O)O)cc1 (stereo unspecified) do in these assays?
JMJD2A Tudor inh: inactive; HP1b chromo inh: inactive; PI5P4Ka inh: inactive; BAZ2B block: inactive

What do the screens show for `COc1cc(-c2nc3nc(C)cc(C)n3c2Nc2ccc(Cl)cc2)ccc1O`?
JMJD2A Tudor inh: inactive; HP1b chromo inh: inactive; BAZ2B block: inactive

What do the screens show for `CC(=O)Nc1ccc(Oc2cc(NC(C)=O)cc([N+](=O)[O-])c2)cc1`?
JMJD2A Tudor inh: 17.8µM; JMJD2E inh: inactive; HP1b chromo inh: inconclusive; PI5P4Ka inh: inconclusive; L3MBTL1 block: inactive; BAZ2B block: inactive

Results for O=C(c1cccc(Cl)c1)N1CCN(CCc2ccccn2)CC1 ?
JMJD2A Tudor inh: inactive; HP1b chromo inh: inactive; BAZ2B block: inactive

What do the screens show for `CN(C)C(=O)C[C@@H]1C=C[C@@H](NC(=O)C2CCC2)[C@@H](CO)O1`?
PI5P4Ka inh: inactive

How did CCC(=O)C(C(=O)OC)[C@H](CCc1ccccc1)NC(=O)OC (stereo partly specified) do in these assays?
JMJD2E inh: inactive

Results for CCc1nn2c(=O)cc(COC(=O)CNC(=O)COc3ccc(C)cc3)nc2s1 ?
JMJD2A Tudor inh: inactive; HP1b chromo inh: inactive; BAZ2B block: inactive

Results for O=C1C(NS(=O)(=O)c2ccc(Cl)cc2)=C(N2CCCCC2)C(=O)c2ccccc21 ?
JMJD2A Tudor inh: 11.2µM; JMJD2E inh: inactive; HP1b chromo inh: inconclusive; PI5P4Ka inh: inactive; L3MBTL1 block: 25.1µM; BAZ2B block: 5.62µM

What do the screens show for `CCCOc1ccc(OCCNC2CCCC2)cc1`?
JMJD2A Tudor inh: 89µM; JMJD2E inh: inactive; HP1b chromo inh: inconclusive; PI5P4Ka inh: inactive; L3MBTL1 block: inactive; BAZ2B block: inconclusive

Results for COc1ccc([C@H]2[C@H](C(=O)OC(C)(C)C)N3N=Cc4ccccc4C3C23C(=O)c2ccccc2C3=O)cc1OC (stereo partly specified) ?
JMJD2A Tudor inh: inconclusive; JMJD2E inh: inconclusive; HP1b chromo inh: inactive; PI5P4Ka inh: inactive; L3MBTL1 block: inactive; BAZ2B block: 18µM

What do the screens show for `O=[N+]([O-])c1cccc(C2Nc3cccc4cccc(c34)N2)c1`?
JMJD2A Tudor inh: 50µM; JMJD2E inh: inconclusive; HP1b chromo inh: inconclusive; PI5P4Ka inh: inactive; L3MBTL1 block: inactive; BAZ2B block: 35µM

How did S=c1[nH]ccc2ccccc12 do in these assays?
JMJD2A Tudor inh: inactive; HP1b chromo inh: inactive; PI5P4Ka inh: inactive

Results for COc1ccc(-c2csc(N(CCCN(C)C)C(=O)c3ccc(Br)cc3)n2)cc1 ?
JMJD2A Tudor inh: inactive; HP1b chromo inh: inactive; PI5P4Ka inh: inactive; L3MBTL1 block: inactive[2.29 µM]; BAZ2B block: 45µM

What do the screens show for `O=C(CSCc1cccc(Br)c1)N=Nc1c(O)[nH]c2ccccc12`?
JMJD2A Tudor inh: inactive; JMJD2E inh: inactive; HP1b chromo inh: inactive; PI5P4Ka inh: inactive; L3MBTL1 block: inactive; BAZ2B block: 50µM

Results for COc1cc(-c2nc(-c3ccccc3)c(-c3cccs3)[nH]2)cc(OC)c1O ?
JMJD2A Tudor inh: 45µM; JMJD2E inh: inconclusive; HP1b chromo inh: inconclusive; PI5P4Ka inh: inactive; BAZ2B block: 50µM
